Consider seven sequences from publication PMC8384837, “Expanding the binding specificity for RNA recognition by a PUF domain”.

What all share (experiment): yeast three-hybrid, YBZ-1, SC-Leu-His + 0.5 mM 3-AT, 4 days
Holding throughout (conditions): tags: N-Gal4 AD-HA kept; label: inside an RPR1-promoter hybrid RNA with tandem MS2 sites; ssRNA

One experiment deals with PUM1 PUF domain R7-LNS (Homo sapiens, UniProt Q14671 828-1176, S1079L;E1083S). An outline of the steps:
(§1)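 A centromeric plasmid in strain YBZ-1 co-expressed Pumilio-1 PUF domain libraries, randomized at the three base-contacting residues of each repeat, with matching RNA elements; the strain carries a LexA–MS2 coat fusion and a HIS3 reporter. After four days on SC-Leu (input) or SC-Leu-His + 0.5 mM 3-AT (selection), the repeat regions were PCR-amplified and Illumina-sequenced. The interaction score is the log change in variant frequency from input to selection, using log2 and a pseudocount of 1 where absent.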

For the next experiment, the target named is PUM1 PUF domain R7-LSC (Homo sapiens, UniProt Q14671 828-1176, S1079L;N1080S;E1083C). An outline of the steps: as §1
The target of a further experiment is PUM1 PUF domain R7-CRR (Homo sapiens, UniProt Q14671 828-1176, S1079C;N1080R;E1083R). An outline of the steps:
as §1

A further experiment addresses PUM1 PUF domain R7-RRR (Homo sapiens, UniProt Q14671 828-1176, S1079R;N1080R;E1083R). Summed up: as §1
The next experiment deals with PUM1 PUF domain R3-SHG (Homo sapiens, UniProt Q14671 828-1176, C935S;R936H;Q939G). An outline of the steps:
as §1

In a further experiment the target is T1, PUM1 PUF domain R6-SFG (Homo sapiens, UniProt Q14671 828-1176, N1043S;Y1044F;Q1047G).
T1 sequence: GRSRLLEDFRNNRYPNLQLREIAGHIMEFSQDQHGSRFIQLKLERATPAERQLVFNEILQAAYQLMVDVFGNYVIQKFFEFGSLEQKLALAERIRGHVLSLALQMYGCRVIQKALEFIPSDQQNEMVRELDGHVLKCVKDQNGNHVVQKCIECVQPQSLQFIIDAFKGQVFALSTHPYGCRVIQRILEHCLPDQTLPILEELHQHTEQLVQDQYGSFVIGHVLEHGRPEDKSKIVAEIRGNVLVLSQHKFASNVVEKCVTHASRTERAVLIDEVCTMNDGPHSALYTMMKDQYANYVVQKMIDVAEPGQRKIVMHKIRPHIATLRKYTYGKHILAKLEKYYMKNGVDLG
An outline of the steps:
as §1

Another experiment concerns the target PUM1 PUF domain R4-PWS (Homo sapiens, UniProt Q14671 828-1176, N971P;H972W;Q975S). An outline of the steps: as §1
In another experiment the target is PUM1 PUF domain R8-SYW (Homo sapiens, UniProt Q14671 828-1176, N1122S;Q1126W). An outline of the steps: as §1
The next experiment concerns the target PUM1 PUF domain R4-PFS (Homo sapiens, UniProt Q14671 828-1176, N971P;H972F;Q975S). Summed up: as §1
Another experiment concerns the target PUM1 PUF domain R7-QFR (Homo sapiens, UniProt Q14671 828-1176, S1079Q;N1080F;E1083R). An outline of the steps:
as §1

As for “GGCUAGAACUAGUGGAUCCCCCGGCGCCCGGCGGCUCGAGCCCGGGUAAGUUUAAAUAGUCUGCAUGCCGCCGGGCGCCAUGCCUGCAGGUCGACUCUAGAAAACAUG”, the binding signal is 5.15 log2 enrichment (interaction score) in the experiment with PUM1 PUF domain R7-LNS, 4.33 log2 enrichment (interaction score) in the experiment with PUM1 PUF domain R7-LSC, 2.87 log2 enrichment (interaction score) with PUM1 PUF domain R7-CRR and 3.77 log2 enrichment (interaction score) with PUM1 PUF domain R7-RRR.

Regarding “GGCUAGAACUAGUGGAUCCCCCGGCGCCCGGCGGCUCGAGCCCGGGUAAGUGUAAUUAGUCUGCAUGCCGCCGGGCGCCAUGCCUGCAGGUCGACUCUAGAAAACAUG”, the binding signal with PUM1 PUF domain R3-SHG is 0.72 log2 enrichment (interaction score).

With “GGCUAGAACUAGUGGAUCCCCCGGCGCCCGGCGGCUCGAGCCCGGGUAAGUGUAAAUAGUCUGCAUGCCGCCGGGCGCCAUGCCUGCAGGUCGACUCUAGAAAACAUG”, the binding signal with PUM1 PUF domain R6-SFG was 4.88 log2 enrichment (interaction score); in the experiment with PUM1 PUF domain R4-PWS it was 6.05 log2 enrichment (interaction score); in the experiment with PUM1 PUF domain R8-SYW, 3.33 log2 enrichment (interaction score); in the experiment with PUM1 PUF domain R3-SHG, 3.6 log2 enrichment (interaction score).

For the sequence “GGCUAGAACUAGUGGAUCCCCCGGCGCCCGGCGGCUCGAGCCCGGGUAAGUGUACAUAGUCUGCAUGCCGCCGGGCGCCAUGCCUGCAGGUCGACUCUAGAAAACAUG”, the binding signal with PUM1 PUF domain R4-PFS was 5.13 log2 enrichment (interaction score); with PUM1 PUF domain R4-PWS it was 4.61 log2 enrichment (interaction score).

For the sequence “GGCUAGAACUAGUGGAUCCCCCGGCGCCCGGCGGCUCGAGCCCGGGUAAGUGUAAGUAGUCUGCAUGCCGCCGGGCGCCAUGCCUGCAGGUCGACUCUAGAAAACAUG”, the binding signal with PUM1 PUF domain R3-SHG is 2.83 log2 enrichment (interaction score).

With “GGCUAGAACUAGUGGAUCCCCCGGCGCCCGGCGGCUCGAGCCCGGGUAAGUCUAAAUAGUCUGCAUGCCGCCGGGCGCCAUGCCUGCAGGUCGACUCUAGAAAACAUG”, the binding signal in the experiment with PUM1 PUF domain R7-QFR was 2.43 log2 enrichment (interaction score); with PUM1 PUF domain R7-LNS, 0.35 log2 enrichment (interaction score); with PUM1 PUF domain R7-CRR, 0.18 log2 enrichment (interaction score); with PUM1 PUF domain R7-RRR, 3.52 log2 enrichment (interaction score).

“GGCUAGAACUAGUGGAUCCCCCGGCGCCCGGCGGCUCGAGCCCGGGUAAGUGUAUAUAGUCUGCAUGCCGCCGGGCGCCAUGCCUGCAGGUCGACUCUAGAAAACAUG”: in the experiment with PUM1 PUF domain R4-PFS, the binding signal was 4.11 log2 enrichment (interaction score).
